Measured values: PubChem BioAssay (NCI)
The panel holds about 83,000 compounds, 20% with a hit somewhere; the sample as a whole holds those more often.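 Values shown are percent growth following 48 h exposure of cells in 96-well plates to a single concentration of compound; below 10 was considered active.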 A number with no mark means an inactive call. The source made the active and inactive calls.

Experiments:
Assay in all cases: NCI-60 one-dose screen, 48 h (100 = growth as untreated, 0 = no growth, -100 = all killed)
Conditions in all cases: 10 µM unless noted
[1] = test system: HCT-15 colon
[2] = test system: HT29 colon
[3] = test system: SNB-75 CNS
[4] = test system: SNB-19 CNS
[5] = test system: U251 CNS
[6] = test system: PC-3 prostate
[7] = test system: SK-MEL-5 melanoma
[8] = test system: UACC-62 melanoma
[9] = test system: LOX IMVI melanoma
[10] = test system: SK-MEL-28 melanoma
[11] = test system: SK-MEL-2 melanoma
[12] = test system: EKVX NSCLC
[13] = test system: SN12C renal
[14] = test system: UO-31 renal
[15] = test system: TK-10 renal
[16] = test system: CAKI-1 renal
[17] = test system: A498 renal
[18] = test system: CCRF-CEM leukemia
[19] = test system: MOLT-4 leukemia
[20] = test system: ACHN renal

| SMILES | growth [1] | growth [2] | growth [3] | growth [4] | growth [5] | growth [6] | growth [7] | growth [8] | growth [9] | growth [10] | growth [11] | growth [12] | growth [13] | growth [14] | growth [15] | growth [16] | growth [17] | growth [18] | growth [19] | growth [20] |
| --- | --- | --- | --- | --- | --- | --- | --- | --- | --- | --- | --- | --- | --- | --- | --- | --- | --- | --- | --- | --- |
| COc1ccc(/C=c2\c(=O)n(-c3ccccc3)c3nn4c(n23)=NNC42CCCCC2)cc1 | 102% | 106% | 87.7% | 93.9% | 103% | 90.1% | 100% | 93.2% | 95.1% | 111% | 108% | 91.8% | 98.5% | 63.2% | 159% | 85.6% | 93.4% | 101% | 98.8% | – |
| CCCCCCCCCC1=NC(C)(C)CN1C(C)(C)CO | 82.2% | 49.2% | 102% | 92.1% | 82.6% | 83.8% | 84% | 98.8% | 85.6% | 131% | 124% | 90.8% | 83.6% | 56.8% | 97.7% | 75% | – | 82.4% | 15.9% | 93.6% |
| O=C(Nc1ccc(Cl)c(C(F)(F)F)c1)c1ccc(Nc2ccc(Cl)nn2)cc1 | 46.4% | 61.7% | 84.2% | 76.7% | 51.5% | 49.6% | 59.6% | 51.9% | 54.7% | 72.5% | 83.3% | 55.7% | 78.9% | 0.31% (active) | 68.1% | – | 51.6% | 44.8% | 43.7% | 52.4% |
| O=C(NCCNC(=O)c1cc(S(=O)(=O)NCCc2ccccc2)c(O)c(O)c1O)c1cc(S(=O)(=O)NCCc2ccccc2)c(O)c(O)c1O | 40.5% | 108% | 63% | 35.7% | 31.3% | 40.2% | 15.6% | -15% (active) | 15% | 54.2% | 63% | 49.9% | 52.3% | 46.5% | 96.6% | – | 87.3% | 45% | 56.6% | 68.6% |
| OC(c1cc2cc(Cl)ccc2c2cc(C(F)(F)F)ccc12)C1CCCCN1 (stereo unspecified) | -61.7% (active) | -87.3% (active) | -90% (active) | -68.6% (active) | -93.4% (active) | -83.1% (active) | -24.9% (active) | -72.7% (active) | -39.8% (active) | -90.5% (active) | -92% (active) | -40.4% (active) | -62.8% (active) | -88.2% (active) | -96.4% (active) | -74.2% (active) | – | -61.2% (active) | -69.3% (active) | -78.2% (active) |
| CN(CCO)c1ccc(N2Cc3ccccc3OC3=C2C(=O)c2c(O)ccc(O)c2C3=O)cn1 | -83.6% (active) | -49% (active) | -13.7% (active) | 6.43% (active) | -24.8% (active) | -14.8% (active) | -94.9% (active) | -88.3% (active) | -86.6% (active) | -83.4% (active) | -54.4% (active) | -38.5% (active) | -90.9% (active) | -100% (active) | -98.5% (active) | – | -48.2% (active) | -12.2% (active) | -30.6% (active) | -100% (active) |
| Oc1ccc(-c2cnc(-c3ccccc3)[nH]2)c(O)c1 | 107% | 120% | 94.2% | 98% | 110% | 100% | 105% | 85.6% | 105% | 105% | 137% | 107% | 91.6% | 88.7% | 112% | – | 110% | -41.7% (active) | 94% | – |
| CCOC(=O)c1ccc(NCCC(=O)O)cc1 | 97.1% | 96.8% | 96% | 105% | 109% | 91.7% | 104% | 102% | 101% | 107% | 96.7% | 122% | 108% | 83.1% | 101% | 109% | 113% | 97.6% | 87.2% | – |
